The supplement of paper PMC10849652
The full data set covers some 8,800 targets. This sample favours those with a hit. About 0.5% of all pairs of compound and target were hits.

How the values were obtained:
Assay in all cases: log2 fold change, soluble protein after heating vs DMSO (PISA); higher = thermal stabilisation; K562 lysate, 10 uM; active = over 0.2 and 3.5 SD of the protein, either way, in both replicates (recomputed)
[1] = compound: NCC(=O)Nc1ccc(-n2nc(C(F)(F)F)cc2-c2ccc3c(ccc4ccccc43)c2)cc1
Outline: (§1)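 A 30 min treatment with 10 μM compound was applied to crude K562 extract at 1 mg/mL protein in PBS pH 7.4 with 1 mM MgCl2. Heating for 3 min spanned 48°C-58°C, after which aliquots were pooled, adjusted to 0.5% NP-40 at 4°C and spun at 21,000xg for 90 min. TMTpro 16plex LC-MS/MS of the supernatant, with channel sums equalised, gave values recorded as log-two fold change in thermal stability against solvent controls, from duplicates.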

vorinostat = compound: O=C(CCCCCCC(=O)Nc1ccccc1)NO [vorinostat]
Outline: as §1

silmitasertib = compound: O=C(O)c1ccc2c(c1)nc(Nc1cccc(Cl)c1)c1ccncc12 [silmitasertib]
Outline: as §1

[2] = compound: O=C1NC(=O)C(c2cnc3ccccn23)=C1c1cn2c3c(cc(F)cc13)CN(C(=O)N1CCCCC1)CC2
Outline: as §1

entospletinib = compound: c1cn2cc(-c3ccc4cn[nH]c4c3)nc(Nc3ccc(N4CCOCC4)cc3)c2n1 [entospletinib]
Outline: as §1

Measured: log2 fold change

LSM11 (UniProt P83369)
inactive: [1] 0.233 | vorinostat -0.027 | silmitasertib 0.194 | [2] 0.014 | entospletinib -0.02

MAPK14 isoform 2 (UniProt Q16539)
inactive: [1] -0.06 | vorinostat -0.328 | silmitasertib 0.291 | [2] -0.092 | entospletinib -0.015

LZTR1 (UniProt Q8N653)
active: vorinostat -0.472
inactive: [1] -0.022 | silmitasertib 0.005 | [2] 0.013 | entospletinib 0.055

MICB, A0A140T979
inactive: [1] 0.068 | vorinostat 0.196 | silmitasertib -0.121 | [2] 0.021 | entospletinib 0.35

MBOAT2 (UniProt Q6ZWT7)
inactive: [1] -0.017 | vorinostat 0.13 | silmitasertib 0.024 | [2] 0.005 | entospletinib -0.092

MED8 isoform 2 (UniProt Q96G25)
inactive: [1] 0.019 | vorinostat 0.037 | silmitasertib -0.012 | [2] -0.026 | entospletinib 0

KLHL36 (UniProt Q8N4N3)
inactive: [1] 0.059 | vorinostat -0.161 | silmitasertib 0.082 | [2] -0.037 | entospletinib -0.006

KNSTRN (UniProt Q9Y448)
inactive: [1] -0.018 | vorinostat -0.054 | silmitasertib 0 | [2] 0.057 | entospletinib 0.02

MPDZ (UniProt O75970)
active: vorinostat -0.59
inactive: [1] 0.058 | silmitasertib 0.066 | [2] 0.177 | entospletinib -0.111

MACO1 (UniProt Q8N5G2)
inactive: [1] 0.081 | vorinostat 0.028 | silmitasertib -0.003 | [2] -0.003 | entospletinib 0.005

MAPK9 (UniProt P45984)
inactive: [1] -0.008 | vorinostat -0.129 | silmitasertib 0.037 | [2] -0.004 | entospletinib 0

KLC4 isoform 3 (UniProt Q9NSK0)
inactive: [1] 0.01 | silmitasertib 0.009 | [2] -0.041 | entospletinib -0.006
active: vorinostat -0.557

MPI (UniProt P34949)
UniProt P34949, sequence (P34949 whole entry, looked up): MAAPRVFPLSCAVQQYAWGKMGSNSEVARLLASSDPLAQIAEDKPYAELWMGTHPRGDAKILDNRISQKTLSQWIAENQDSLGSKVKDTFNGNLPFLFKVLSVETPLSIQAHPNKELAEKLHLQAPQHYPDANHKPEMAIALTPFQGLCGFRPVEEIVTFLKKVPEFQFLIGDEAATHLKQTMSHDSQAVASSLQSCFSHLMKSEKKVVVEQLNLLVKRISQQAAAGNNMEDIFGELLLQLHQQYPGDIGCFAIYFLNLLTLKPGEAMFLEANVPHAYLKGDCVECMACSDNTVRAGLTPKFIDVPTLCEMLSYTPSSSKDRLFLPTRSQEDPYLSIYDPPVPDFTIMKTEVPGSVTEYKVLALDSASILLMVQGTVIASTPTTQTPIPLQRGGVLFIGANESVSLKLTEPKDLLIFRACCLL
inactive: [1] 0.013 | vorinostat 0.049 | silmitasertib -0.047 | [2] -0.007 | entospletinib -0.017

MAD2L1BP isoform 3 (UniProt Q15013)
inactive: [1] -0.026 | silmitasertib -0.019 | [2] 0.008 | entospletinib 0
active: vorinostat -0.299

MAP3K4 (UniProt Q9Y6R4)
active: vorinostat -0.524
inactive: [1] -0.025 | silmitasertib 0.229 | [2] -0.025 | entospletinib -0.045

KIF21A isoform 5 (UniProt Q7Z4S6)
UniProt Q7Z4S6, sequence (Q7Z4S6 whole entry, looked up): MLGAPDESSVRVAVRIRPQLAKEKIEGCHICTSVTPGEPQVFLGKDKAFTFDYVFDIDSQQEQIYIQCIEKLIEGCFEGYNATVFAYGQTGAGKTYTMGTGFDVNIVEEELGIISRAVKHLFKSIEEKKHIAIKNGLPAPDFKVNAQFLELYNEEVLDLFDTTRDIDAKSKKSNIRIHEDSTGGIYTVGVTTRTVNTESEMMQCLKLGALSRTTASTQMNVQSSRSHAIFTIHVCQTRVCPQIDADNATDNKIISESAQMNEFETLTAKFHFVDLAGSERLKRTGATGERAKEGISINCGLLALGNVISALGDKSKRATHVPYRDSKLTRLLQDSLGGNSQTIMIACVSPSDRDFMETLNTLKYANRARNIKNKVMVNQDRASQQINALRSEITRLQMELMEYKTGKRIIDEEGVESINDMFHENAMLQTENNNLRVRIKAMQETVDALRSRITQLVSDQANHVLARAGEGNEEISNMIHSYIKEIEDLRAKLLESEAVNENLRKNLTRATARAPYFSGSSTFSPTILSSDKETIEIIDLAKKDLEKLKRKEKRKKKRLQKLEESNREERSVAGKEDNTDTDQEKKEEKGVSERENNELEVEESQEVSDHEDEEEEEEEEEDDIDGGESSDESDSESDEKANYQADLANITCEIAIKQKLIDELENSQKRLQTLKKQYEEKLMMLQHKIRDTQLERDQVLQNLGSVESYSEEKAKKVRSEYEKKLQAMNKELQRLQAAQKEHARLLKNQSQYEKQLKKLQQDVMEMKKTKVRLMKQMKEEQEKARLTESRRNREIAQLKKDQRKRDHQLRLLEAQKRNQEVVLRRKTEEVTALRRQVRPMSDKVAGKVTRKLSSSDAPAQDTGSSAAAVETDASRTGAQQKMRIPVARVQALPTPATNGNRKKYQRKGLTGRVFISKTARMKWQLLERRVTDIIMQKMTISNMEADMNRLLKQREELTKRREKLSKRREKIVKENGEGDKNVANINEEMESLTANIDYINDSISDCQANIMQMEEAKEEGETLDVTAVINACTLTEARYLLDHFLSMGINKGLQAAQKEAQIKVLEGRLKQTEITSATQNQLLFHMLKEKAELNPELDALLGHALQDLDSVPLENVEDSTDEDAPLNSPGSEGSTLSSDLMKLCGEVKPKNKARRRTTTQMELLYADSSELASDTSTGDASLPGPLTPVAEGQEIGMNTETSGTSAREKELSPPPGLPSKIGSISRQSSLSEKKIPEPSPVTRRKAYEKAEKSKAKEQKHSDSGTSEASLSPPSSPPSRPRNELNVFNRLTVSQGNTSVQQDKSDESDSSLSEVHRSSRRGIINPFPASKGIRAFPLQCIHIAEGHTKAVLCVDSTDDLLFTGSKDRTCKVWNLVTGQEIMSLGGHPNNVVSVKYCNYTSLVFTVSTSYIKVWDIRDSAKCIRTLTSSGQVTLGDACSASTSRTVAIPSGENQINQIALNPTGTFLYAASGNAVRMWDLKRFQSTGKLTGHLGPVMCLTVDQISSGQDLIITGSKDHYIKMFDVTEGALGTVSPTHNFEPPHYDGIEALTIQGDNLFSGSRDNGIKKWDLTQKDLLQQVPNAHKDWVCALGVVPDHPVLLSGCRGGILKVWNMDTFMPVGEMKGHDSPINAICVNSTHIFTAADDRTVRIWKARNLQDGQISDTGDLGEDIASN
inactive: [1] 0.005 | silmitasertib -0.004 | [2] 0.007 | entospletinib -0.058
active: vorinostat -0.239

MARK3 (UniProt P27448)
inactive: [1] -0.035 | vorinostat -0.069 | [2] 0.035 | entospletinib 0.036
active: silmitasertib 0.445

LLGL1 (UniProt Q15334)
active: vorinostat -0.524
inactive: [1] 0.078 | silmitasertib 0.077 | [2] -0.046 | entospletinib 0.042

MBTPS1 (UniProt Q14703)
inactive: [1] 0.17 | vorinostat 0.116 | silmitasertib -0.023 | [2] -0.044 | entospletinib 0.094

MINK1 (UniProt Q8N4C8)
inactive: [1] -0.02 | vorinostat -0.205 | silmitasertib -0.109 | [2] 0.043 | entospletinib 0.182

MGST3 (UniProt O14880)
inactive: [1] -0.025 | vorinostat 0.128 | silmitasertib 0 | [2] 0.033 | entospletinib 0.041

MARK1 (UniProt Q9P0L2)
UniProt Q9P0L2, sequence (Q9P0L2 whole entry, looked up): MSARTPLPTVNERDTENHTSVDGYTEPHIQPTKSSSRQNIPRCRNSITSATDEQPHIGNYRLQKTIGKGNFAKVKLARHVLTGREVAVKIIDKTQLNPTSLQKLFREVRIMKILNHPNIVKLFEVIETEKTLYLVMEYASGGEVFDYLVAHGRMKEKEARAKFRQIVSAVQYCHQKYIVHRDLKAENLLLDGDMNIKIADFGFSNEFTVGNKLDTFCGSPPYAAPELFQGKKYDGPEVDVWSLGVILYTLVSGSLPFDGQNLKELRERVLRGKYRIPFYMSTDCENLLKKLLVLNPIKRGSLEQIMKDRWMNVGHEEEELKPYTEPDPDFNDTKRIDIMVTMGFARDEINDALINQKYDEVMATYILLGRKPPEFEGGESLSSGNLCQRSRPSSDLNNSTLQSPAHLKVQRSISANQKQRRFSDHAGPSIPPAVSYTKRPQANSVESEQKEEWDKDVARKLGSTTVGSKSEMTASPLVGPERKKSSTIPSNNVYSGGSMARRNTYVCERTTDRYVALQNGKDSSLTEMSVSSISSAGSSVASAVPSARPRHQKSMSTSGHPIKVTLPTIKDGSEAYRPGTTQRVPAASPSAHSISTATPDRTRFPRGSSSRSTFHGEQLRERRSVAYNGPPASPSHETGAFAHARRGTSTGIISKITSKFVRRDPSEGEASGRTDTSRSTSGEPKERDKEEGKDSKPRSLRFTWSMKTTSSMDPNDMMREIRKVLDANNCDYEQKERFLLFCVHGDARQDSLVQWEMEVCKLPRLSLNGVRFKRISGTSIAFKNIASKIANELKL
active: silmitasertib 0.485
inactive: [1] 0.017 | vorinostat -0.225 | [2] -0.059 | entospletinib 0.049

MAPK1 (UniProt P28482)
inactive: [1] -0.027 | vorinostat 0.039 | silmitasertib 0.042 | [2] -0.005 | entospletinib -0.039

MAP4 (UniProt P27816)
inactive: [1] 0.017 | vorinostat 0.092 | silmitasertib -0.023 | [2] 0.016 | entospletinib 0.005

MRPL10 isoform 2 (UniProt Q7Z7H8)
inactive: [1] 0.005 | vorinostat 0.035 | silmitasertib -0.027 | [2] -0.027 | entospletinib -0.027

MMS19 isoform 8 (UniProt Q96T76)
inactive: [1] 0.057 | silmitasertib 0.054 | [2] 0.029 | entospletinib 0.024
active: vorinostat -0.372

MGST1 (UniProt P10620)
inactive: [1] -0.013 | vorinostat 0.037 | silmitasertib -0.013 | [2] 0.031 | entospletinib -0.01

L3HYPDH (UniProt Q96EM0)
UniProt Q96EM0, sequence (Q96EM0 whole entry, looked up): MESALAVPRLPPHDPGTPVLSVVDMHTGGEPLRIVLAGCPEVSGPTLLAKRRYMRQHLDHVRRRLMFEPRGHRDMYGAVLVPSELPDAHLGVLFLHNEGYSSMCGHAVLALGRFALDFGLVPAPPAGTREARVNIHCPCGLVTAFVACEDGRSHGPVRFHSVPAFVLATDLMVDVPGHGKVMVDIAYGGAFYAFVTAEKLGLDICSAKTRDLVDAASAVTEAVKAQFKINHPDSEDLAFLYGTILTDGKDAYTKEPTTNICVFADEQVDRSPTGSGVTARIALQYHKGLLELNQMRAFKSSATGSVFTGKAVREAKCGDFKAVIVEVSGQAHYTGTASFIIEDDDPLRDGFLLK
inactive: [1] 0.023 | silmitasertib 0 | [2] -0.02 | entospletinib -0.005
active: vorinostat -0.31

MBLAC2 (UniProt Q68D91)
UniProt Q68D91, sequence (Q68D91 whole entry, looked up): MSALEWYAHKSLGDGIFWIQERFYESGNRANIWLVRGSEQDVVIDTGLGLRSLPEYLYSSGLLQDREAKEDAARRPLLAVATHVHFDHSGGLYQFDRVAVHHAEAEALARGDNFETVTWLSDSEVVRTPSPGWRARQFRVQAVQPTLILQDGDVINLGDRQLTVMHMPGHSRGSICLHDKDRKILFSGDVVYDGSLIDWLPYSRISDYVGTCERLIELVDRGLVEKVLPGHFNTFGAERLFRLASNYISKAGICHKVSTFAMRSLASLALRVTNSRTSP
inactive: [1] -0.1 | vorinostat 0.084 | silmitasertib -0.015 | [2] -0.074 | entospletinib -0.011

MAP11 (UniProt Q8WVR3)
active: vorinostat -0.488
inactive: [1] -0.017 | silmitasertib -0.015 | [2] 0.056 | entospletinib -0.131

LAP3 (UniProt P28838)
UniProt P28838, sequence (P28838 whole entry, looked up): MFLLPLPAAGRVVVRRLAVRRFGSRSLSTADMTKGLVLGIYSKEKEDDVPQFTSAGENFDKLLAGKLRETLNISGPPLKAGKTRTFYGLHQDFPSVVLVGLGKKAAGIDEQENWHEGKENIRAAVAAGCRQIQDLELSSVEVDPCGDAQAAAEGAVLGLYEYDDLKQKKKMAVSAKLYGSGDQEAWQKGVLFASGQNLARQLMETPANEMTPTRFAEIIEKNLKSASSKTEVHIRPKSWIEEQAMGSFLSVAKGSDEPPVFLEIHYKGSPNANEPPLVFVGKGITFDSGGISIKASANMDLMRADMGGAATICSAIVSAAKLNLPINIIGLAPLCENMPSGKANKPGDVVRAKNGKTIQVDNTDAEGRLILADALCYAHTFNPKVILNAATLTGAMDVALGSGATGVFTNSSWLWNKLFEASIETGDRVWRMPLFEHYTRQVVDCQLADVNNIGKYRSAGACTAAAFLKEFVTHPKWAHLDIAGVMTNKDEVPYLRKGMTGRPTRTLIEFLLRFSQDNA
inactive: [1] 0.048 | vorinostat 0.082 | silmitasertib -0.104 | [2] 0.104 | entospletinib -0.008

KIF2C (UniProt Q99661)
UniProt Q99661, sequence (Q99661 whole entry, looked up): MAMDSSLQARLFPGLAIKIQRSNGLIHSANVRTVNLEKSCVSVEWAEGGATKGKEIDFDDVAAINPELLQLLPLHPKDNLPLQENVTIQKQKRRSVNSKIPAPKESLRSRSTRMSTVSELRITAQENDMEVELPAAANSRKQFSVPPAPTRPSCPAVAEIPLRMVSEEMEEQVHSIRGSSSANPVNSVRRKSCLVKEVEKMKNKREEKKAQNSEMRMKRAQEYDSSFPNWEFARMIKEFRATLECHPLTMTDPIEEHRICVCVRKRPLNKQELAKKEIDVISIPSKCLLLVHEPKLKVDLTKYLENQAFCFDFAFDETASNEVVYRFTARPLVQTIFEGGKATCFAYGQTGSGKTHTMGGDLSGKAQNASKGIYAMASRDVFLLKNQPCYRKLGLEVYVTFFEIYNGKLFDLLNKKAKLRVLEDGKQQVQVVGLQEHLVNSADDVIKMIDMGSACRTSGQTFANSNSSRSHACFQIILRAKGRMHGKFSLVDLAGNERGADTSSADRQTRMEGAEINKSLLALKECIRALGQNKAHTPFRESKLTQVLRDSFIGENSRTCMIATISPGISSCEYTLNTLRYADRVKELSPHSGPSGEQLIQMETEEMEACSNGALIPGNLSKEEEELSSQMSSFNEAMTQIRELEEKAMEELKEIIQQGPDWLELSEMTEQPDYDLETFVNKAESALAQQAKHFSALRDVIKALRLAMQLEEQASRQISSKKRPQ
active: vorinostat -0.464
inactive: [1] 0.003 | silmitasertib 0.028 | [2] 0.012 | entospletinib 0.024

LSS (UniProt P48449)
inactive: [1] -0.042 | vorinostat 0.049 | silmitasertib -0.039 | [2] -0.014 | entospletinib -0.043

MAD2L2 (UniProt Q9UI95)
UniProt Q9UI95, sequence (Q9UI95 whole entry, looked up): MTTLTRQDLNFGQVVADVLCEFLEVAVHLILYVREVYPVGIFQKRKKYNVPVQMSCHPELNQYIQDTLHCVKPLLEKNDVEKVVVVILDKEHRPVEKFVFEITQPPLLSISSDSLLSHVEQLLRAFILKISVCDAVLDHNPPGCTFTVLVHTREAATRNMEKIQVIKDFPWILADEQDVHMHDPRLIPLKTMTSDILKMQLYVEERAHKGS
active: vorinostat -0.348
inactive: [1] 0.075 | silmitasertib -0.006 | [2] -0.02 | entospletinib 0.017

LSG1 (UniProt Q9H089)
inactive: [1] -0.074 | vorinostat -0.052 | silmitasertib 0.043 | [2] 0.096 | entospletinib 0.139

MRPL19 (UniProt P49406)
active: vorinostat -0.311
inactive: [1] 0 | silmitasertib 0.012 | [2] 0.027 | entospletinib -0.054

LIMS1 isoform 3 (UniProt P48059)
inactive: [1] -0.022 | vorinostat 0.049 | silmitasertib 0.013 | [2] 0.054 | entospletinib -0.016

MAP2K1 (UniProt Q02750)
inactive: [1] -0.005 | vorinostat -0.116 | silmitasertib 0.108 | [2] 0.006 | entospletinib 0.03

LGALS3BP (UniProt Q08380)
inactive: [1] 0.153 | vorinostat 0.176 | silmitasertib -0.121 | [2] 0.113 | entospletinib -0.129

MED16 (UniProt Q9Y2X0)
inactive: [1] -0.005 | silmitasertib 0.052 | [2] -0.022 | entospletinib 0.016
active: vorinostat -0.354

MAP7D3 (UniProt Q8IWC1)
inactive: [1] 0.098 | vorinostat 0.037 | silmitasertib 0.059 | [2] -0.046 | entospletinib -0.013
